The values that follow come from the OligoGym collection.
Note: reference of the scale not given here.

For one assay, the target named is BDH2. In words: pooled miR-30 sensor sort-seq; sequence = guide strand. The note with it: shRNA.
The sequence TTCCATGATGGACAAAACCAGC had a sensor-assay potency score (higher = more potent) of -1.2. Consider TTGGTTGTGCTGTACACACATC, for which the sensor-assay potency score (higher = more potent) is -1.05. On the same count and under the same terms, next, TTAAAGAGAACATCAAGTCTCT: 0.782. Regarding TTTGTTTCTTCTTTGTGACATC, the sensor-assay potency score (higher = more potent) was -0.953. The same measure, in the same setting: the value for TTCACAACTCCTTTGACGCTGG was 0.0987. The same measure, in the same setting: next, AAACTGATCAATTTGTTTCTTC: 0.524; TAATATTGCCAGATTTCTGAGC: -0.452.

On to TATTGCCAGATTTCTGAGCAAG, for which the sensor-assay potency score (higher = more potent) is -1.16. On the same count and under the same terms, next, TTACATAAGCAGATTCATCAGA: 0.11; TTGGACTCATTAATGTCTGTGG: -0.0604. The same measure, in the same setting: next, TTGATCATCAGGTACATGCTGC: 0.603; TTCTTTCTTGTAGAGATGGCGT: -0.55.

Another assay addresses BEST2. Described as above. The note with it: shRNA.
As to ATAAATCACAAGCTTCTCGAAG, the sensor-assay potency score (higher = more potent) was -0.809. On the same count and under the same terms, the value for TTAAGGGCGCTGTTGTCGCGGA was -1.06.

For ATACATCTCGTCCACTGCCAGC, the sensor-assay potency score (higher = more potent) was -1.42. TACGCTAATCCAGTCATAGTGA showed a sensor-assay potency score (higher = more potent) of -0.195.

In turn, TAAATCACAAGCTTCTCGAAGT returned a sensor-assay potency score (higher = more potent) of -0.564. Same read-out and setting: the value for AACTTCTTGCGCTCCTCGCGGG was -0.5; that for TGGAACTGCATGTCTTCTTTGG was -0.925; that for AAGCGCTTGAACACCGCGGTGC was 0.183.
